According to the supplement of paper PMC10037445:
Several values for one entry are separate records, joined by “and”; a condition that tells them apart may be missing. Equal values may be shown once. In all, about 2,900 compounds were measured (“NF-kB SEAP reporter activity, fold change vs agonist alone”: median about 0.99, highest 2% from about 2.6 on). The list comes from a sample in which the highest values are over-represented; it also holds similar structures and randomly drawn compounds.

How the values were obtained:
RAW-Dual [1] = assay: NF-kB SEAP reporter activity, fold change vs agonist alone; higher = enhanced NF-kB activity; settings: library stock concentration (final ~1000-fold dilution): 10 mM
Procedure, shortened: (§1)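 Cytotoxic wells were those whose IncuCyte confluency was below 70% of agonist controls in both mask sets. The cells were RAW-Dual macrophages at 50,000 cells/well in DMEM on 384-well plates, dosed with 50 nL of library stock by pin tool, stimulated with a PRR agonist 1 h later, and kept at 37 °C, 5% CO2 for 20 hours. IRF and NF-κB reporter activity, as fold change over agonist-alone wells, came from supernatant read by QuantiLuc luminescence and QuantiBlue absorbance, respectively.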

RAW-Dual [2] = assay: NF-kB SEAP reporter activity, fold change vs agonist alone; cytotoxicity flag (confluency mask): cytotoxic (confluency <70% of control); higher = enhanced NF-kB activity
Procedure, shortened: as §1

RAW-Dual [3] = assay: NF-kB SEAP reporter activity, fold change vs agonist alone; cytotoxicity flag (confluency mask): not cytotoxic; higher = enhanced NF-kB activity
Procedure, shortened: as §1

[4] = cytotoxicity flag (confluency mask): cytotoxic (confluency <70% of control), agonist: MPLA (TLR4) […]
[5] = agonist: ODN 1826 (TLR9) 0.5 ug/mL
[6] = agonist: Pam2CSK4 (TLR2/6) 0.1 ug/mL
[7] = agonist: Pam3CSK4 (TLR2/1) 0.1 ug/mL
[8] = cytotoxicity flag (confluency mask): not cytotoxic, agonist: Imiquimod (TLR7) […]
[9] = cytotoxicity flag (confluency mask): not cytotoxic, agonist: MPLA (TLR4) […]
[10] = cytotoxicity flag (confluency mask): cytotoxic (confluency <70% of control), agonist: Imiquimod (TLR7) […]

For `CC(NCCC(c1ccccc1)c1ccccc1)c1ccccc1.Cl` (configuration not stated), which “NF-kB SEAP reporter activity” value (RAW-Dual [1]; [4]) is on record?
The value was 1.24.

For `CC(NCCC(c1ccccc1)c1ccccc1)c1ccccc1.Cl` (configuration not stated) (library stock concentration (final ~1000-fold dilution): 10 mM), which “NF-kB SEAP reporter activity” value (RAW-Dual [2]; agonist: LPS (TLR4) 0.1 ug/mL) is on record?
The value was 1.18.

And the “NF-kB SEAP reporter activity” value (RAW-Dual [2]; [5])?
Its value is 0.723.

And the “NF-kB SEAP reporter activity” value (RAW-Dual [2]; [6])?
The value was 0.754.

What about the “NF-kB SEAP reporter activity” value (RAW-Dual [2]; [7]) of the same molecule?
Its value is 0.637.

With `CCCCCCCCCCCC(CC1OC(=O)C1CCCCCC)OC(=O)C(CC(C)C)NC=O` (configuration not stated) (library stock concentration (final ~1000-fold dilution): 10 mM) as the molecule, how does the “NF-kB SEAP reporter activity” value (RAW-Dual [3]; agonist: LPS (TLR4) 0.1 ug/mL) read?
Its value is 1.07.

And the “NF-kB SEAP reporter activity” value (RAW-Dual [3]; [5])?
The value was 1.02.

What about the “NF-kB SEAP reporter activity” value (RAW-Dual [3]; [6]) of the same molecule?
Its value is 0.959.

And the “NF-kB SEAP reporter activity” value (RAW-Dual [3]; [7])?
The value was 0.978.

For `CCCCCCCCCCCC(CC1OC(=O)C1CCCCCC)OC(=O)C(CC(C)C)NC=O` (configuration not stated), which “NF-kB SEAP reporter activity” value (RAW-Dual [1]; [8]) is on record?
Its value is 0.823.

What about the “NF-kB SEAP reporter activity” value (RAW-Dual [1]; [9]) of the same molecule?
Its value is 0.902.

Which results are given for `CN(C)C/C=C/C(=O)Nc1ccc(C(=O)Nc2cccc(Nc3ncc(Cl)c(-c4c[nH]c5ccccc45)n3)c2)cc1.Cl.Cl` (library stock concentration (final ~1000-fold dilution): 10 mM)?
NF-kB SEAP reporter activity (RAW-Dual [2]; agonist: LPS (TLR4) 0.1 ug/mL): 0.242; NF-kB SEAP reporter activity (RAW-Dual [2]; [5]): 0.189; NF-kB SEAP reporter activity (RAW-Dual [2]; [6]): 0.0773; NF-kB SEAP reporter activity (RAW-Dual [2]; [7]): 0.176

Which results are given for `CN(C)C/C=C/C(=O)Nc1ccc(C(=O)Nc2cccc(Nc3ncc(Cl)c(-c4c[nH]c5ccccc45)n3)c2)cc1.Cl.Cl`?
NF-kB SEAP reporter activity (RAW-Dual [1]; [10]): 0.142; NF-kB SEAP reporter activity (RAW-Dual [1]; [4]): 0.258

What does the source list for `N#Cc1ccnc(N2C(=O)CCC2C(=O)N(c2cncc(F)c2)C(C(=O)NC2CC(F)(F)C2)c2ccccc2Cl)c1` (configuration not stated) (library stock concentration (final ~1000-fold dilution): 10 mM)?
NF-kB SEAP reporter activity (RAW-Dual [3]; agonist: LPS (TLR4) 0.1 ug/mL): 1.37; NF-kB SEAP reporter activity (RAW-Dual [3]; [5]): 1.16; NF-kB SEAP reporter activity (RAW-Dual [3]; [6]): 0.753; NF-kB SEAP reporter activity (RAW-Dual [3]; [7]): 0.775

Which results are given for `N#Cc1ccnc(N2C(=O)CCC2C(=O)N(c2cncc(F)c2)C(C(=O)NC2CC(F)(F)C2)c2ccccc2Cl)c1` (configuration not stated)?
NF-kB SEAP reporter activity (RAW-Dual [1]; [8]): 1.14; NF-kB SEAP reporter activity (RAW-Dual [1]; [9]): 1.16

Which “NF-kB SEAP reporter activity” value (RAW-Dual [3]; agonist: LPS (TLR4) 0.1 ug/mL) does the source give for `COC(=O)C1=C(C)NC(C)=C(C(=O)OCC(C)C)C1c1ccccc1[N+](=O)[O-]` (configuration not stated) (library stock concentration (final ~1000-fold dilution): 10 mM) here?
The value was 0.885.

And the “NF-kB SEAP reporter activity” value (RAW-Dual [3]; [5])?
The value was 0.605.

And the “NF-kB SEAP reporter activity” value (RAW-Dual [3]; [6])?
The value was 0.675.

What about the “NF-kB SEAP reporter activity” value (RAW-Dual [3]; [7]) of the same molecule?
The value was 0.706.

For `CCOC(=O)C1=C(C)NC(C)=C(C(=O)OC)C1c1cccc(Cl)c1Cl` (configuration not stated), which “NF-kB SEAP reporter activity” value (RAW-Dual [1]; [8]) is on record?
Its value is 1.53.

And the “NF-kB SEAP reporter activity” value (RAW-Dual [1]; [9])?
The value was 0.952.

How did the “NF-kB SEAP reporter activity” value (RAW-Dual [3]; agonist: LPS (TLR4) 0.1 ug/mL) turn out when `CCCC(=O)OCOC(=O)C1=C(C)NC(C)=C(C(=O)OC)C1c1cccc(Cl)c1Cl` (configuration not stated) (library stock concentration (final ~1000-fold dilution): 10 mM) was run?
The value was 0.954.

And the “NF-kB SEAP reporter activity” value (RAW-Dual [3]; [5])?
Its value is 1.19.

What about the “NF-kB SEAP reporter activity” value (RAW-Dual [3]; [6]) of the same molecule?
The value was 0.911.

What about the “NF-kB SEAP reporter activity” value (RAW-Dual [3]; [7]) of the same molecule?
The value was 1.1.

Which results are given for `COC(=O)C1=C(C)NC(C)=C(C(=O)OC)C1c1ccccc1[N+](=O)[O-]` (library stock concentration (final ~1000-fold dilution): 10 mM)?
NF-kB SEAP reporter activity (RAW-Dual [3]; agonist: LPS (TLR4) 0.1 ug/mL): 2.15; NF-kB SEAP reporter activity (RAW-Dual [3]; [5]): 1.42; NF-kB SEAP reporter activity (RAW-Dual [3]; [6]): 1.5; NF-kB SEAP reporter activity (RAW-Dual [3]; [7]): 1.37

With `CCOC(=O)C1=C(COCCN)NC(C)=C(C(=O)OC)C1c1ccccc1Cl.O=S(=O)(O)c1ccccc1` (configuration not stated) as the molecule, how does the “NF-kB SEAP reporter activity” value (RAW-Dual [1]; [10]) read?
Its value is 2.53.

And the “NF-kB SEAP reporter activity” value (RAW-Dual [1]; [4])?
The value was 2.58.

With `COC(=O)C1=C(C)NC(C)=C(C(=O)OCC(C)C)C1c1ccccc1[N+](=O)[O-]` (configuration not stated) as the molecule, how does the “NF-kB SEAP reporter activity” value (RAW-Dual [1]; [8]) read?
The value was 0.706.

What about the “NF-kB SEAP reporter activity” value (RAW-Dual [1]; [9]) of the same molecule?
The value was 0.773.

How did the “NF-kB SEAP reporter activity” value (RAW-Dual [2]; agonist: LPS (TLR4) 0.1 ug/mL) turn out when `CCOC(=O)C1=C(COCCN)NC(C)=C(C(=O)OC)C1c1ccccc1Cl.O=S(=O)(O)c1ccccc1` (configuration not stated) (library stock concentration (final ~1000-fold dilution): 10 mM) was run?
Its value is 2.27.

What about the “NF-kB SEAP reporter activity” value (RAW-Dual [2]; [5]) of the same molecule?
The value was 0.532.

And the “NF-kB SEAP reporter activity” value (RAW-Dual [2]; [6])?
Its value is 0.907.

What about the “NF-kB SEAP reporter activity” value (RAW-Dual [2]; [7]) of the same molecule?
Its value is 0.924.

What does the source list for `COC(=O)C1=C(C)NC(C)=C(C(=O)OC)C1c1ccccc1[N+](=O)[O-]`?
NF-kB SEAP reporter activity (RAW-Dual [1]; [8]): 1.59; NF-kB SEAP reporter activity (RAW-Dual [1]; [9]): 1.35

What does the source list for `CCOC(=O)C1=C(C)NC(C)=C(C(=O)OC)C1c1cccc(Cl)c1Cl` (configuration not stated) (library stock concentration (final ~1000-fold dilution): 10 mM)?
NF-kB SEAP reporter activity (RAW-Dual [3]; agonist: LPS (TLR4) 0.1 ug/mL): 0.607; NF-kB SEAP reporter activity (RAW-Dual [3]; [5]): 0.648; NF-kB SEAP reporter activity (RAW-Dual [3]; [6]): 0.408; NF-kB SEAP reporter activity (RAW-Dual [3]; [7]): 0.423

Which “NF-kB SEAP reporter activity” value (RAW-Dual [1]; [8]) does the source give for `CCCC(=O)OCOC(=O)C1=C(C)NC(C)=C(C(=O)OC)C1c1cccc(Cl)c1Cl` (configuration not stated) here?
The value was 1.02.

And the “NF-kB SEAP reporter activity” value (RAW-Dual [1]; [9])?
Its value is 0.958.

For `CCOC(=O)C1=C(COCCN)NC(C)=C(C(=O)OC)C1c1ccccc1Cl` (configuration not stated) (library stock concentration (final ~1000-fold dilution): 10 mM), which “NF-kB SEAP reporter activity” value (RAW-Dual [2]; agonist: LPS (TLR4) 0.1 ug/mL) is on record?
Its value is 2.23 and 2.05.

And the “NF-kB SEAP reporter activity” value (RAW-Dual [2]; [5])?
The value was 0.736 and 1.01.

And the “NF-kB SEAP reporter activity” value (RAW-Dual [2]; [6])?
Its value is 0.785 and 0.751.

And the “NF-kB SEAP reporter activity” value (RAW-Dual [2]; [7])?
The value was 0.888 and 1.41.
